High-throughput results deposited in PubChem by National Center for Advancing Translational Sciences (NCATS).
ALDH1A1 block: inhibitors of human aldehyde dehydrogenase 1A1; actives 7.3% (n = 220,000); Potency, µM (top dose mostly 75.3 µM), actives largely listed as inhibitors; Purified ALDH1A1, NADH fluorescence, propionaldehyde substrate; P00352; AID 1030
Target sequence (P00352 whole entry, looked up): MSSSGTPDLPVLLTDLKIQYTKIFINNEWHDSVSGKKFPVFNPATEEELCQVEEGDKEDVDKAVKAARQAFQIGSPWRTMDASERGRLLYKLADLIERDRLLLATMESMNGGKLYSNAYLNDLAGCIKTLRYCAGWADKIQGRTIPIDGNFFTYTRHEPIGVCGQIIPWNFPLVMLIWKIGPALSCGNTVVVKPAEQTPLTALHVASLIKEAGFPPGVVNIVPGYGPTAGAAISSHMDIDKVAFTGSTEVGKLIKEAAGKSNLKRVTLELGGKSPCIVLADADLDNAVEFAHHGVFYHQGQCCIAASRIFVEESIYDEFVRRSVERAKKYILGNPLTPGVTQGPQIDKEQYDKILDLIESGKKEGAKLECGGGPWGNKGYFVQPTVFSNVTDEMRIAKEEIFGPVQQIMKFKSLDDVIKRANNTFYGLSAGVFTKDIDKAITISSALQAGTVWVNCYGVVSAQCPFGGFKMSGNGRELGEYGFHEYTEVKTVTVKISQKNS
HPGD inh: blocks human HPGD enzyme activity; actives 4.3% (n = 150,000); Potency, µM, most hits filed as inhibitors; P15428; purified HPGD, NADH fluorescence kinetic, PGE2 substrate
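20 nM HPGD preincubated 15 min at room temperature with compound in 50 mM Tris-HCl pH 8, 0.01% Tween 20. Started with 1 mM NAD+ and 30 uM prostaglandin E2; NADH fluorescence (360/450 nm) read 5 times over 30-s intervals, last minus first.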
PNC assembly inh: perinucleolar compartment assembly inhibition; activity change (PNC), negative = inhibition, % at 10 µM; actives 3.1% (n = 140,000); PC3M PTB-GFP, PNC prevalence imaging, 16 h; hits give low values; AID 2417;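 active means readout at or below -70, meaning at least 70% loss of cells showing the perinucleolar compartment, a nuclear body marking cancer cells; inconclusive means readout between -30 and a set limit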
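Read-out is percentage of cells bearing a perinucleolar compartment, from automated 20x imaging of fixed, Hoechst-stained PC3M PTB-GFP cells. Cells were seeded 4 h, then exposed 16 h to compound (23 nl of library stock) in duplicate plates.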
A number is an active result; - = inactive; ? = inconclusive; . = no result given; [ ] = remark or other dose. Compounds with a hit are over-represented: about 11% of the library has one in this group of screens. Unless noted, the call rests on the fitted dose curve; in most records, active means well fitted inhibition curve with a large enough effect (not every such curve was filed as active); inconclusive means small, poorly fitted or top-dose-only effect, or another doubt; inactive means no such curve, though single readings can be large or run the other way.

SMILES	ALDH1A1 block	HPGD inh	PNC assembly inh
Fc1ccc(-c2nc3ccccc3[nH]2)cc1	-	.	.
O=C(Cc1ccc(Cl)cc1Cl)OCC(=O)N1CCN(C(=O)c2ccco2)CC1	14µM	.	.
O=C(Nc1ccccc1)C1=C[C@@H](c2coc3ccccc3c2=O)C[C@@H](OCc2ccc(CO)cc2)O1	-	.	.
CC(C)C(=O)Nc1ccc(NC(=S)NC(=O)c2ccc([N+](=O)[O-])cc2)cc1	?	-	-
CC(C)(C)C(=O)N1CCN(c2ccc(Cl)cc2[N+](=O)[O-])CC1	-	-	-
COC(=O)c1nn(-c2ccc(Cl)cc2)c(=O)cc1Sc1ccccn1	-	-	-
COc1ccccc1-n1c(-c2cn(C)nc2C)n[nH]c1=S	?	-	?
NC(=O)[C@@H]1CCCNc2c(I)cc([N+](=O)[O-])cc2C(=O)N[C@@H](CO)C(=O)NCC(=O)N1	-	-	-
CCCNC(=O)C1CCN(c2ccc(S(=O)(=O)N3CCOCC3)cc2Cl)CC1	-	16µM	?
Cc1c(C(=O)Nc2ccc(OCc3ccccc3)cc2)cccc1[N+](=O)[O-]	-	-	-
COc1ccc(NC(=O)C(OC)c2ccccc2)cc1Cl (centres undefined)	12.6µM	-	?
CN(C)S(=O)(=O)c1cc(NC(=O)CN2CCNC(=O)C2)ccc1Cl	?	-	-
Cc1nc2ccc(S(=O)(=O)NCC(=O)N3CCc4ccccc4C3)cc2s1	-	-	-97.3
Cc1ccc(OCC(=O)c2cc(C)c(C)cc2C)c([N+](=O)[O-])n1	3.55µM	-	-
Cc1ccccc1NC(=S)NCc1ccc2[nH]c3c(c2c1)CCCC3	?	20µM	-
CC(C(=O)c1ccccc1)[n+]1cccc(C(N)=O)c1 (centres undefined)	-	.	.
CN(C)CC(C)(C)CNS(=O)(=O)c1ccc(OC(F)(F)F)cc1	-	.	.
CCC(=O)Nc1ccc2c(c1)nc(CN1CCN(C(C)=O)CC1)n2C	-	-	-
Cc1ccc(/C=N/OC(=O)c2nn(C)cc2Cl)cc1	-	.	.
CCC(CO)N=C1CC(C)(C)CC(=O)/C1=C(/O)CCCN1C(=O)c2ccccc2C1=O (centres undefined)	-	.	.
CCOC(=O)CSc1nc2sc(C(=O)O)c(C)c2c(=O)[nH]1	-	-	-
O=C(COc1ccccc1)Nn1cnc2ccccc21	-	-	-
CCN1CCCc2cc(CN(CCN3CCOCC3)C(=S)Nc3ccccc3C)ccc21	22.4µM	.	.
COc1cccc(NC(=O)CSc2nncn2N)c1	-	-	-
CCc1nc(NCc2ccccn2)c2oc3ccccc3c2n1	-	-	-
SMILES	ALDH1A1 block	HPGD inh	PNC assembly inh
Cc1ccccc1NC(=O)c1cn(-c2ccccc2)nc1-c1ccccc1	-	-	?
COc1cc(OC)c(S(=O)(=O)N2CCCCC2)cc1S(=O)(=O)N1CCCCC1	3.5µM	-	?
Cc1cccc(C2(c3cccc(C)c3)CC2C(=O)Nc2ccc([N+](=O)[O-])cc2O)c1 (centres undefined)	-	18µM	-
Cc1cccc(NC(=O)CSc2nnc(-c3ccco3)c(-c3ccco3)n2)c1C	3.55µM	10µM	-
Nc1ccc2c(c1)Nc1ccccc1CC2	-	.	.
CCCCCC(=O)O[C@@]1(C(C)=O)CCC2C3CCC4=CC(=O)CC[C@@]4(C)C3CC[C@]21C (some centres undefined)	-	?	.
COc1ccc(/C=C/C(=O)c2ccc(O)cc2O)cc1	?	32µM	.
CN(C)C[C@H]1CCC[C@@H](CN(C)C)C1=O	-[13.5 µM]	-	.
CCOc1cc(C)c(Cl)cc1S(=O)(=O)n1cnc2ccccc21	-	-	-107
COc1ccc2c(c1)CCC1=C2NC(=S)NC1c1ccc(N(C)C)cc1 (centres undefined)	2.8µM	.	.
CCOC(=O)c1cccc(NC(=O)/C=C/c2cccc([N+](=O)[O-])c2)c1	-	-	-
O=C1CC[C@@H](CN(Cc2ccccn2)Cc2nc(-c3ccc(C(F)(F)F)cc3)no2)N1	-	.	.
N#C/C(=C/c1ccc(F)cc1)C(N)=S	25.1µM	.	.
CCc1nnc(NC(=O)CSc2nnc(-c3ccco3)o2)s1	-	.	.
Cc1ccc(-c2cc(C(F)F)n3ncc(C(=O)N4CCN5CCCC5C4)c3n2)cc1 (centres undefined)	?	?	-
CCOC(=O)N1CCN(S(=O)(=O)c2ccc(OCC)c(C)c2)CC1	16µM	-	-
COc1ccc(-c2nnc(SCc3ccccc3)n2N)cc1	-	-	-107.9
CCCCC(NC(C)=O)c1nc2ccccc2n1CCCC (centres undefined)	-	-	-
